# Source: PubChem BioAssay (NCATS)
# Values joined by “and” are separate entries in the source; they are usually repeats but may differ in a detail not shown here. Equal entries are not always repeated. Records with an inconclusive call do not appear. Entries that show only a call come without a potency. Unmarked numbers belong to inactive results. Active and inactive are the calls of the source. Calls come from the whole dose curve; as a rule, active = well fitted inhibition curve with a large enough effect; inconclusive = small, poorly fitted or top-dose-only effect; inactive = flat fitted curve, though single readings scatter.
# What was measured:
# ECU = test: qHTS profiling for inhibitors of Plasmodium falciparum proliferation (AID 504749); details: P. falciparum in erythrocytes, SYBR Green DNA, 72 h; series mostly up to 28.7 µM
# Outline: (§1)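 In a 72 h erythrocytic culture (37 C, humidified, 5% CO2) at 2.5% hematocrit and 0.3% starting parasitemia, compounds were tested; SYBR Green I in detergent lysis buffer stained parasite DNA overnight.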
# FAB9 = test: as above; details: P. falciparum in erythrocytes, SYBR Green DNA, 72 h; series mostly up to 28.7 µM
# Outline: as §1
# GB4 = test: as above; details: P. falciparum in erythrocytes, SYBR Green DNA, 72 h; series mostly up to 28.7 µM
# Outline: as §1
# HB3 = test: as above; details: P. falciparum in erythrocytes, SYBR Green DNA, 72 h; series mostly up to 28.7 µM
# Outline: as §1
# ICS = test: as above; details: P. falciparum in erythrocytes, SYBR Green DNA, 72 h; series mostly up to 28.7 µM
# Outline: as §1
# JCK = test: as above; details: P. falciparum in erythrocytes, SYBR Green DNA, 72 h; series mostly up to 28.7 µM
# Outline: as §1
# N140 = test: as above; details: P. falciparum in erythrocytes, SYBR Green DNA, 72 h; series mostly up to 28.7 µM
# Outline: as §1
# P93_24 = test: as above; details: P. falciparum in erythrocytes, SYBR Green DNA, 72 h; series mostly up to 28.7 µM
# Outline: as §1
# P94_40 = test: as above; details: P. falciparum in erythrocytes, SYBR Green DNA, 72 h; series mostly up to 28.7 µM
# Outline: as §1
# PAD = test: as above; details: P. falciparum in erythrocytes, SYBR Green DNA, 72 h; series mostly up to 28.7 µM
# Outline: as §1
# PC15 = test: as above; details: P. falciparum in erythrocytes, SYBR Green DNA, 72 h; series mostly up to 28.7 µM
# Outline: as §1
# PC26 = test: as above; details: P. falciparum in erythrocytes, SYBR Green DNA, 72 h; series mostly up to 28.7 µM
# Outline: as §1
# PC49 = test: as above; details: P. falciparum in erythrocytes, SYBR Green DNA, 72 h; series mostly up to 28.7 µM
# Outline: as §1
# SC27B = test: as above; details: P. falciparum in erythrocytes, SYBR Green DNA, 72 h; series mostly up to 28.7 µM
# Outline: as §1
# TAB109 = test: as above; details: P. falciparum in erythrocytes, SYBR Green DNA, 72 h; series mostly up to 28.7 µM
# Outline: as §1
# TAB113 = test: as above; details: P. falciparum in erythrocytes, SYBR Green DNA, 72 h; series mostly up to 28.7 µM
# Outline: as §1
# TAB165 = test: as above; details: P. falciparum in erythrocytes, SYBR Green DNA, 72 h; series mostly up to 28.7 µM
# Outline: as §1
# W2 = test: as above; details: P. falciparum in erythrocytes, SYBR Green DNA, 72 h; series mostly up to 28.7 µM
# Outline: as §1
# CRL-7250 = normal cell line; test: Cytotoxic Profiling of Annotated Libraries Using Quantitative High-Throughput Screening (AID 1296008); details: Five cell lines viability, CellTiter-Glo ATP luminescence, 48-72 h; max response: stronger effect = lower value
# Outline: (§2)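 Cytotoxicity was measured as CellTiter-Glo ATP luminescence, read after 10 min at room temperature. Compound treatment of the cells lasted 48 or 72 hr at 37 degrees Celsius in a qHTS format.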
# HEK293 = test: as above; details: Five cell lines viability, CellTiter-Glo ATP luminescence, 48-72 h; max response: stronger effect = lower value
# Outline: as §2
# Note: nearly all actives have a fitted effect of over 60% in size.
# Potency is the fitted concentration of half-maximal effect.
smiles,measurement,setting,value
COC(=O)[C@@H]1CC2=CC(=O)CC[C@]2(C)[C@@]23O[C@@H]2C[C@@]2(C)[C@@H](CC[C@@]24CCC(=O)O4)[C@H]13,Potency,ECU,inactive
same,Potency,FAB9,inactive
same,Potency,GB4,inactive
same,Potency,HB3,inactive
same,Potency,ICS,inactive
same,Potency,JCK,inactive
same,Potency,N140,inactive
same,Potency,P93_24,inactive
same,Potency,P94_40,inactive
same,Potency,PAD,inactive
same,Potency,PC15,inactive
same,Potency,PC26,inactive
same,Potency,PC49,inactive
same,Potency,SC27B,inactive
same,Potency,TAB109,inactive
same,Potency,TAB113,inactive
same,Potency,TAB165,inactive
same,Potency,W2,inactive
same,max response,CRL-7250,-2.8%
same,max response,HEK293,3.69%
N[C@H](Cc1c[nH]c2ccccc12)C(=O)O,Potency,ECU,inactive
same,Potency,FAB9,inactive
same,Potency,GB4,inactive
same,Potency,HB3,inactive
same,Potency,ICS,inactive
same,Potency,JCK,inactive
same,Potency,N140,inactive
same,Potency,P93_24,inactive
same,Potency,P94_40,inactive
same,Potency,PAD,inactive
same,Potency,PC15,inactive
same,Potency,PC26,inactive
same,Potency,PC49,inactive
same,Potency,SC27B,inactive
same,Potency,TAB109,inactive
same,Potency,TAB113,inactive
same,Potency,TAB165,inactive
same,Potency,W2,inactive
same,max response,CRL-7250,-25%
same,outcome,HEK293,inactive
CC(=O)N(O)CCCCCNC(=O)CCC(=O)N(O)CCCCCNC(=O)CCC(=O)N(O)CCCCCN,Potency,ECU,inactive
same,Potency,FAB9,inactive
same,Potency,GB4,inactive
same,Potency,HB3,inactive
same,Potency,ICS,inactive
same,Potency,JCK,10 µM (active)
same,Potency,N140,inactive
same,Potency,P93_24,inactive
same,Potency,P94_40,inactive
same,Potency,PAD,inactive
same,Potency,PC15,inactive
same,Potency,PC26,inactive
same,Potency,SC27B,inactive
same,Potency,TAB109,inactive
same,Potency,TAB113,inactive
same,Potency,TAB165,inactive
same,Potency,W2,inactive
same,Potency,CRL-7250,2.99 µM (active)
same,Potency,HEK293,52.4 nM (active) and 9.44 µM (active)
COc1ccc(C2C(=O)c3ccccc3C2=O)cc1,Potency,ECU,inactive
same,Potency,FAB9,inactive
same,Potency,GB4,inactive
same,Potency,HB3,inactive
same,Potency,ICS,inactive
same,Potency,JCK,inactive
same,Potency,N140,inactive
same,Potency,P93_24,inactive
same,Potency,P94_40,inactive
same,Potency,PAD,inactive
same,Potency,PC15,inactive
same,Potency,PC26,inactive
same,Potency,PC49,inactive
same,Potency,SC27B,inactive
same,Potency,TAB109,inactive
same,Potency,TAB113,inactive
same,Potency,TAB165,inactive
same,Potency,W2,inactive
same,max response,CRL-7250,-6.18%
same,max response,HEK293,-6.61%
CCN(CCCCOC(=O)c1ccc(OC)c(OC)c1)C(C)Cc1ccc(OC)cc1 (configuration not stated),outcome,CRL-7250,inactive
same,max response,HEK293,-15.6%
Cc1cc(=O)n(-c2ccccc2)n1C,Potency,ECU,inactive
same,Potency,FAB9,inactive
same,Potency,GB4,inactive
same,Potency,HB3,inactive
same,Potency,ICS,inactive
same,Potency,JCK,inactive
same,Potency,N140,inactive
same,Potency,P93_24,inactive
same,Potency,P94_40,inactive
same,Potency,PAD,inactive
same,Potency,PC15,inactive
same,Potency,PC26,inactive
same,Potency,PC49,inactive
same,Potency,SC27B,inactive
same,Potency,TAB109,inactive
same,Potency,TAB113,inactive
same,Potency,TAB165,inactive
same,Potency,W2,inactive
same,max response,CRL-7250,2.86%
same,max response,HEK293,-47.4%
Cc1ncc(CSSCc2cnc(C)c(O)c2CO)c(CO)c1O,Potency,ECU,inactive
same,Potency,FAB9,inactive
same,Potency,GB4,inactive
same,Potency,HB3,inactive
same,Potency,ICS,inactive
same,Potency,JCK,inactive
same,Potency,N140,inactive
same,Potency,P93_24,inactive
same,Potency,P94_40,inactive
same,Potency,PAD,inactive
same,Potency,PC15,inactive
same,Potency,PC26,inactive
same,Potency,PC49,inactive
same,Potency,SC27B,inactive
same,Potency,TAB109,inactive
same,Potency,TAB113,inactive
same,Potency,TAB165,inactive
same,Potency,W2,inactive
same,max response,CRL-7250,-3.39%
same,outcome,HEK293,inactive
OCc1ccccc1O,Potency,ECU,inactive
same,Potency,FAB9,inactive
same,Potency,GB4,inactive
same,Potency,HB3,inactive
same,Potency,ICS,inactive
same,Potency,JCK,inactive
same,Potency,N140,inactive
same,Potency,P93_24,inactive
same,Potency,P94_40,inactive
same,Potency,PC15,inactive
same,Potency,PC26,inactive
same,Potency,PC49,inactive
same,Potency,SC27B,inactive
same,Potency,TAB109,inactive
same,Potency,TAB113,inactive
same,Potency,TAB165,inactive
same,max response,CRL-7250,2.81%
same,outcome,HEK293,inactive
COCc1c(C(C)C)nc(C(C)C)c(/C=C/[C@@H](O)C[C@@H](O)CC(=O)O)c1-c1ccc(F)cc1,Potency,ECU,inactive
same,Potency,FAB9,inactive
same,Potency,GB4,inactive
same,Potency,HB3,inactive
same,Potency,ICS,inactive
same,Potency,JCK,inactive
same,Potency,N140,inactive
same,Potency,P93_24,inactive
same,Potency,P94_40,inactive
same,Potency,PAD,inactive
same,Potency,PC15,inactive
same,Potency,PC26,inactive
same,Potency,PC49,inactive
same,Potency,TAB109,inactive
same,Potency,TAB113,inactive
same,Potency,TAB165,inactive
same,Potency,CRL-7250,0.0596 µM (active)
same,Potency,HEK293,531 nM (active)
